In all, about 360,000 compounds went through this assay and about 2,200 (0.61%) were called active. The list comes from a sample in which actives are over-represented; it also holds similar structures and randomly drawn compounds. Values without a mark were called inactive.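 Rule for the calls: active = inhibition above a per-plate cutoff, the plate's mean sample inhibition plus 3 SD (cut at about 24% in these data); inactive = the rest.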
Experiment: nonselective inhibitors of ATP calcium response in CHO-K1, primary screen, counter-screen for M1 antagonist project, cell-based, Fluo-8 calcium fluorescence, full deck, 1536-well (AID 602250);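 note: 0% = DMSO plus EC80 ATP and 100% = DMSO alone without ATP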
Conditions: CHO-K1 parental, ATP-induced calcium, Fluo-8 fluorescence; at 3 µM; hits give high values

| Structure (SMILES) | inhibition |
| --- | --- |
| O=c1[nH]c(=O)n(Cc2ccco2)c2c1C(C(F)(F)F)(C(F)(F)F)N=C(c1ccco1)N2 | 30.1% (active) |
| COc1ccc(S(=O)(=O)NC2(C(F)(F)F)N=C3SCCN3C2=O)cc1 (stereo not drawn) | 6.7% |
| N#Cc1c(NCCO)ccc([N+](=O)[O-])c1NCCO | -7.72% |
| CC(C)(C)n1nc2c(c1NC(=O)c1cc3ccccc3o1)CSC2 | -14.9% |
| CCc1ccc(/C=N/NC(=O)c2ccc(OC3CCCC3)cc2)s1 | 3.77% |
| Cc1cc(NC(=O)CCS(=O)(=O)c2ccc(F)cc2)no1 | -0.17% |
| O=C1c2cccc3c([N+](=O)[O-])ccc(c23)C(=O)N1CC1CCCO1 (stereo not drawn) | 24.2% (active) |
| O=C(C1CCCO1)N1CCN(S(=O)(=O)c2ccc(Br)cc2)CC1 (stereo not drawn) | 5.99% |
| CCCCSc1[nH]c(=O)c(C(=O)OCC)cc1C#N | 5.2% |
| COc1ccc(-c2nn(-c3ccccc3)cc2C(=O)Nc2nccs2)cc1OC | 33.9% (active) |
| COc1ccc(-c2nc(SCC(=O)N3CCOCC3)n[nH]2)cc1 | -11.8% |
| CC(=O)c1cccc(NC(=S)N2CCN(S(C)(=O)=O)CC2)c1 | -7.23% |
| CSc1nccc(NC(=O)c2ccc(C(C)(C)C)cc2)n1 | 24.6% (active) |
| CCC1Oc2ccc(Cl)cc2N(CC(=O)O)C1=O (stereo not drawn) | -18.5% |
| CCCCCCN1C[C@@H](O)[C@H](n2cc(COC(=O)c3ccccc3)nn2)C[C@@H]1c1ccc(Cl)cc1 | 0.85% |
| COc1ccc2c(c1)C=CC1(O2)N(CCO)c2ccccc2C1(C)C (stereo not drawn) | -4.71% |
| CCCCC(=O)N1CC2(C)CN(C(=O)CCCC)CC(C)(C1)C2=O | -5.12% |
| O=C(Nc1ccc(Cl)cc1)c1csc([C@H]2C[C@H](O)[C@@H](CO)O2)n1 | 20.1% |
| Cc1ccc(NC(=O)Nc2ccc3oc(C)nc3c2)cc1 | -8.85% |
| COc1ccc(C)cc1NC(=O)CN1c2cccc3cccc(c23)S1(=O)=O | -7.85% |

| Structure (SMILES) | inhibition |
| --- | --- |
| Cc1cc(=O)n2nc(N3CCCC(C(=O)NCc4ccc(Cl)cc4)C3)sc2n1 (stereo not drawn) | -0.44% |
| CC(C)Oc1ccc(S(=O)(=O)N2CCOCC2)cc1NC(=O)C1CSC2(C)CCC(=O)N12 (stereo not drawn) | 0.94% |
| O=C(Nc1ccncc1)c1cc2ccccc2o1 | 23.7% (active) |
| CN(Cc1cnccn1)C(=O)c1cc(COc2cccc(C(F)(F)F)c2)on1 | -4.38% |
| CCN1CCN(C2CCCCC2NS(=O)(=O)c2ccc(Cl)cc2)CC1 (stereo not drawn) | -7.77% |
| O=C(O)CCCCCCCCc1cn(CN2C(=O)c3ccccc3C2=O)nn1 | 12.6% |
| Cc1cc(C)cc(C(=O)N(CCc2ccccc2)C2=CC3CCC(C2)N3C)c1 (stereo not drawn) | -5.45% |
| NC(=O)c1ncn([C@@H]2O[C@H](CN=C3NS(=O)(=O)c4ccccc43)[C@@H](O)[C@H]2O)n1 | -7.18% |
| CC(C)C1C(=O)N(Cc2cn(CCC3OCCO3)nn2)CCS(=O)(=O)N1Cc1ccc(-c2ccccc2C(F)(F)F)cc1 (stereo not drawn) | -1.16% |
| CC(C)n1c(=O)[nH]c2cc(C(=O)Nc3ccccc3)ccc21 | 2.48% |
| COc1c(O)cc2oc(-c3ccc(O)c(O)c3)cc(=O)c2c1O | 24.9% (active) |
| O=C(c1ccc(N2CCCC2=O)cc1)N1CCN(c2ccc(C(F)(F)F)cc2[N+](=O)[O-])CC1 | 44% (active) |
| CC(C)OCCCNc1ncnc2c1[nH]c1ccc(F)cc12 | 26.5% (active) |
| O=C(O)CCn1c(SCc2cc(=O)n3ccccc3n2)nc2ccsc2c1=O | -10.2% |
| CCc1nnc(NC(=O)CSc2nc(SC)ns2)s1 | -15.7% |
| COc1ccc(S(=O)(=O)N2CCCCC2)cc1NC(=O)COc1ccccc1 | -8.54% |
| O=C(NCCCc1ccccc1)c1cc(COc2c(F)cccc2F)on1 | -16.9% |
| CN(CCO)Cc1csc2ccc(Br)cc12 | -7.65% |
| CCCCNC(=O)CSc1nc2ccc(NC(=O)CSc3nnc(N)s3)cc2s1 | -6.75% |
| CCSc1ncnc2c(C#N)c3n(c12)CCCCC3 | 40.4% (active) |

| Structure (SMILES) | inhibition |
| --- | --- |
| COc1cc([N+](=O)[O-])ccc1NC(=O)COC(=O)CCOc1ccc(C)cc1 | -5.41% |
| Cc1ccccc1Cn1nc(C)c(NC(=O)C(F)(F)F)c1C | -5.32% |
| Cn1c(SCC(=O)NC2CCCCC2)nnc1-c1ccc(N)cc1 | 3.52% |
| Cc1cc(=O)n2nc(N3CCCC(C(=O)NCc4cccc(Cl)c4)C3)sc2n1 (stereo not drawn) | -13.5% |
| CC1=C2C(=O)OC(c3ccoc3)C2(C)CCC1 (stereo not drawn) | -12.4% |
| CCSc1nsc(NC(=O)Nc2cccc(C(C)=O)c2)n1 | 30.8% (active) |
| COCc1[nH][nH]c(=O)c1C=Nc1ccc(F)cc1F | 3.8% |
| CCO/N=C(/C)c1c(O)cc(-c2ccccc2)n(-c2ccccc2)c1=O | -7.62% |
| O=C(Nc1ccccc1)c1ccc2nsnc2c1 | 29.9% (active) |
| COc1ccc(F)cc1C(=O)C1CCCN(C(=O)CCc2ccccn2)C1 (stereo not drawn) | 4.6% |
| CCOC(=O)C1CN(S(=O)(=O)c2ccc(F)cc2)C1 | 0.12% |
| O=C(Nc1ccc2c(c1)OCCO2)C1c2ccccc2OCC(=O)N1Cc1ccccn1 (stereo not drawn) | -12.5% |
| Cc1ccc(N2C(=O)CC(Sc3ncn[nH]3)C2=O)cc1 (stereo not drawn) | -12.5% |
| Cc1c(C)n(Cc2ccc(Cl)cc2)c2ccc(C(=O)NCCCN3CCOCC3)cc12 | 31.3% (active) |
| CCc1ccc2oc(=O)cc(CN3CCCCC3C)c2c1 (stereo not drawn) | -11.8% |
| CCCCN1C(=O)C(=O)N(CC(=O)Nc2cccc(C(C)=O)c2)C1=O | 10.5% |
| O=C1c2ccccc2C(=O)N1CC1c2ccccc2CCN1S(=O)(=O)c1ccccc1 (stereo not drawn) | -4.18% |
| CC(C)n1cnc2c(NCc3ccccc3)cc(OCC3CCN(C)CC3)cc21 | -18.6% |

Source: PubChem BioAssay AID602250 (The Scripps Research Institute Molecular Screening Center, 2012)
